PubChem BioAssay AID624117 (National Center for Advancing Translational Sciences (NCATS), 2012)
Inconclusive results are not listed. The source made the active and inactive calls. The call rests on the fitted dose curve; in most records, active means well fitted curve in the direction sought with a large enough effect; inconclusive means small, poorly fitted or top-dose-only effect, or another doubt; inactive means no such curve, though single readings can be large or run the other way.

Assay: qHTS Assay for Rab9 Promoter Activators: Hit Validation Using Renilla Luciferase Read-Out
Conditions: Huh7 NPC1 promoter Renilla luciferase reporter, 24 h; series mostly up to 76.9 µM
Method in brief: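 Huh7 cells stably carrying NPC promoter-luciferase, 1,500 cells/well, exposed to compound for 24 h at 37 deg C. Luminescence read 10 min after […] addition; validation of firefly-read primary hits.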
Potency means the concentration at half of the fitted maximal effect.

Potency, inactive:
O=CN1CCN(C(=O)c2ccccc2Cl)CC1
COC(=O)c1sccc1NC(=S)OC
Cc1cccc(C)c1NC(=O)Nc1cccs1
Cn1c(SCc2ccccc2)nnc1-c1cnccn1
O=C(O)CSc1nnc(-c2ccncc2)n1CCc1ccccc1
CCCCn1c(Nc2ccc(OC)cc2)nc2ccccc21
COCCNC(=O)C1CCC(CNS(=O)(=O)c2ccc(F)cc2)CC1 (centres undefined)
COC(=O)CSc1nc2cc3c(cc2cc1C#N)OCO3
CCC1=[N+](CC(=O)c2ccc(C)cc2)CCn2cccc21
COCCSc1ncnc2c1oc1nc3c(cc12)COC(C)(C)C3
Nc1ccccc1C(=O)N/N=C1/C2CN3CCN(C2)CC1(Cc1ccccc1)C3
Cc1ccc(NC(=O)c2cccc(N3C(=O)CCC3=O)c2)nc1
N#CC/C(N)=N/NC(=O)CCCNc1ncc(C(F)(F)F)cc1Cl
Cc1cc(C)cc(N(CC(=O)NC2CCCC2)C(=O)CNC(=O)c2ccco2)c1
CNC(=O)Cn1nc(C)c2ccccc2c1=O
Cc1ccc(NC(=O)COC(=O)C2C3CC4OC(=O)C2C4C3)cc1Cl (centres undefined)
COc1ccc(/C=C\c2onc(C)c2S(=O)(=O)N2CCC(C(=O)NCCC(C)C)CC2)cc1
COc1ccc(-n2cc(-c3ccc(Cl)cc3)[nH]c2=S)cc1
CCC(=O)Nc1cc(-c2cc3ccccc3oc2=O)ccc1OC
O=C(NNC(=O)C1COc2ccccc2O1)c1ccccc1O (centres undefined)
O=C(CSc1nnc(-c2csc3c2CCCC3)o1)Nc1ccccc1
CCOC(=O)CSc1nc2cc3c(cc2cc1C#N)OCO3
COc1ccccc1CNC(=O)COc1ccc(C)cc1
CN(C)/C=N/c1c(C#N)cnn1-c1nc2ccccc2s1
O=C(COc1ccccc1F)Nc1ccc(-c2nc3ccccc3s2)cc1
COc1cccc(C(C(=O)NC2CCCC2)N(CCC(C)C)C(=O)CCC(=O)Nc2cc(C)on2)c1 (centres undefined)
Brc1ccccc1-c1nnc(CSc2nnc3sc4ccccc4n23)o1
CCOc1cc(C(=O)N=c2sccn2C)ccc1OC(F)F
Cc1ccccc1NC(=O)Cc1nc(COC(=O)CC(C)c2ccccc2)cs1 (centres undefined)
CCOc1ccc(CNC(=O)C2CCCN(S(C)(=O)=O)C2)cc1OC (centres undefined)
Cc1ccc(N(O)C(=O)NCCCCNC(=O)N(O)c2ccc(C)cc2)cc1
Cc1nnc2n(c1=O)N=C(c1ccc(Cl)cc1)CS2
COc1ccc(C(=O)OCC(=O)N2CCCC2=O)c(OC)c1
O=C(NCCc1ccccc1)c1cc2ncc(Br)cn2n1
CC(=O)Nc1nnc(SCC(=O)NCCOc2ccccc2)s1
O=C(NC1CCCC1)C(c1ccc(F)cc1)N(C(=O)c1csnn1)c1ccccc1 (centres undefined)
O=C(C[N+]1(CC#Cc2ccccc2)CCCCC1)c1ccccc1
O=C(NCCSCc1c(F)cccc1Cl)c1ccc(CN2CCOCC2)cc1

Potency, active:
Cc1ccc(S(=O)(=O)/N=C(/Nc2ccccn2)c2ccc(Cl)cc2)cc1 20.7 µM
